# Where “and” joins values, the source holds several entries; their conditions need not be identical. Equal entries are not always repeated. Inconclusive results are not listed. A call without a number means that no potency is given here. Some structures have more than one record in an assay (separate samples or runs), and their calls can disagree. Calls of active or inactive are those of the source. Unless noted, calls follow the shape of the full dose curve.
# Legend:
# [1] = Nuclear factor erythroid 2-related factor 2/antioxidant responsive element (Nrf2/ARE) small molecule agonists: luciferase reporter gene qHTS assay in human keratinocytes (AID 1919969); details: KeratinoSens HaCaT ARE-luciferase, luminescence, 24 h; series mostly up to 92.4 µM; also: nearly all actives have a fitted effect of over 35% in size; also: potency is read from the fitted curve at half-maximal effect
# [2] = target: Gonadotropin-releasing hormone receptor (Homo sapiens) (UniProt P30968); assay: Human gonadotropin-releasing hormone receptor (GnRHR) small molecule agonists, calcium flux assay in GnRHR-HEK293 cells (AID 1920063); details: calcium flux fluorescence, agonist mode; series mostly up to 57.6 µM; also: nearly all actives have a fitted effect of over 35% in size
# Procedure, shortened: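 We seeded human GnRHR-expressing HEK293 cells for 18 hours, loaded them with calcium dye for an hour at 37 C, added test compounds, and recorded fluorescence intensity kinetically for three minutes.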
# [3] = target: KiSS-1 receptor (Homo sapiens) (UniProt Q969F8); assay: Human kisspeptin (KISS1R) small molecule agonists, calcium flux assay in KISS1R-HEK293 cells (AID 1920064; active = well fitted activation curve with a large enough effect in the repeat runs); details: KISS1R-HEK293, calcium flux fluorescence, agonist; series mostly up to 76.8 µM
# Procedure, shortened: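 Kinetic calcium assay, 1 s sampling over 3 min at Ex/Em 480/540, in HEK293 cells engineered with human KISS1R; compounds delivered in DMSO after 1 h dye loading.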
# [4] = G protein-coupled receptor (GPCR) small molecule agonists, calcium flux assay: HEK293 wild type cell line counter screen (AID 1920065); details: HEK293 WT calcium flux, fluorescence, agonist mode; series mostly up to 57.6 µM
# Procedure, shortened: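 Calcium-sensitive dye, loaded 1 h at 37 C into cells cultured 18 h, reports compound-evoked calcium release as fluorescence (Ex/Em 480/540), measured over 3 min. Agonist mode; 15-point titrations, triplicate.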
# [5] = p53 small molecule agonists, cell-based qHTS assay with human liver microsomes: qHTS cell viability counter screen (AID 1963579); details: p53RE-bla HCT-116 viability, ATP luminescence, 16 h, HLM; series mostly up to 66 µM; also: nearly all actives have a fitted effect of over 45% in size
# Procedure, shortened: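 Metabolic activation used human liver microsomes and NADPH, both 0.5 mg/mL final, over 16 hours at 37 C on p53RE-bla cells (4,000/well). Cytotoxicity measured by CellTiter-Glo luminescence, 30 min at room temperature.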
# [6] = p53 small molecule agonists, cell-based qHTS assay with rat liver microsomes: qHTS cell viability counter screen (AID 1963580); details: p53RE-bla HCT-116 + rat microsomes, ATP viability, 16 h; series mostly up to 66 µM; also: nearly all actives have a fitted effect of over 45% in size
# Procedure, shortened: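 HCT-116 p53RE-bla, 4,000 cells/well, 5 h pre-incubation; cpd + rat liver microsomes 0.5 mg/mL + NADPH 0.5 mg/mL (final); 16 h, 37 C; CellTiter-Glo, 30 min RT; luminescence.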
# [7] = p53 small molecule agonists, cell-based qHTS assay: qHTS cell viability counter screen (AID 1963581); details: p53RE-bla HCT-116 viability, ATP luminescence, 16 h; series mostly up to 66 µM; also: nearly all actives have a fitted effect of over 45% in size
# Procedure, shortened: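 Following 5 h attachment, HCT-116 p53RE-bla cells took up compound for 16 h at 37 C; the reporter was read with B/G FRET substrate (2 h RT), and viability then via CellTiter-Glo ATP luminescence.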
# [8] = cAMP Responsive Elements (CRE) small molecule agonists, cell-based qHTS assay (AID 1963590); details: CRE-bla HEK293T, beta-lactamase FRET ratio, 3 h; series mostly up to 92.4 µM
# Procedure, shortened: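 A CRE-responsive beta-lactamase reporter in HEK 293T cells was used. Treatment ran 3 h at 37 C; detection used LiveBLAzer B/G FRET substrate for 2 h at room temperature.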
# [9] = cAMP Responsive Elements (CRE) small molecule antagonists, cell-based qHTS assay (AID 1963591; active = well fitted inhibition curve with a large enough effect in the signal ratio in the repeat runs, not every such curve was filed as active; the % refers to the signal ratio); details: CRE-bla HEK293T, beta-lactamase FRET ratio; series mostly up to 92.4 µM
# Procedure, shortened: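 HEK293T cells carrying a CRE-driven beta-lactamase reporter receive compound and NKH477 (0.25 uM final) for 3 h. Fluorescence from LiveBLAzer B/G FRET substrate is read after 2 h at room temperature.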
# [10] = target: Beta-2 adrenergic receptor (Homo sapiens) (UniProt P07550); assay: Adrenergic beta2 receptor (ADRB2) small molecule antagonists, cell-based qHTS assay (AID 1963592); details: CHO-ADRB2 cells, isoproterenol-stimulated cAMP HTRF ratio, 0.5 h; series mostly up to 92.4 µM; also: nearly all actives have a fitted effect of over 50% in size; also: potency is read from the fitted curve at half-maximal effect
# Procedure, shortened: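 Cells (CHO, stable ADRB2 overexpression) incubated 18-20hr at 37C; compounds added from DMSO; agonist mix (1nM isoproterenol, 100uM IBMX, 25uM Ro-20-1724) added; 0.5hr RT; d2-cAMP and anti-cAMP-cryptate added; 1hr RT; 665/615 nm read.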
# [11] = target: Beta-2 adrenergic receptor (Homo sapiens) (UniProt P07550); assay: Adrenergic beta2 receptor (ADRB2) small molecule agonists, cell-based qHTS assay (AID 1963593); details: CHO-ADRB2 cells, cAMP HTRF, 30 min; series mostly up to 92.4 µM;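 also: CHO cells stably overexpressing human ADRB2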
# Procedure, shortened: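 CHO cells stably over-expressing ADRB2 were plated overnight at 37C, then dosed with compounds plus a stimulation mix containing 100uM IBMX and 25uM Ro-20-1724 for 0.5hr at room temperature. cAMP was measured by HTRF competition, 1hr.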
# [12] = target: D(2) dopamine receptor (Homo sapiens) (UniProt P14416); assay: Dopamine D2 receptor (DRD2) small molecule agonists, cell-based qHTS assay (AID 1963594); details: HEK293-DRD2 cAMP HTRF, agonist mode, 30 min; series mostly up to 92.4 µM; also: nearly all actives have a fitted effect of over 35% in size
# Procedure, shortened: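 cAMP accumulation in DRD2-HEK293 cells measured by HTRF after 1 h detection; compounds added 10 min before NKH477 (200nM […]) forskolin-analogue stimulation, 30 min at room temperature, with Ro20-1724 present at 0.1 mM final.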
# [13] = target: D(2) dopamine receptor (Homo sapiens) (UniProt P14416); assay: Dopamine D2 receptor (DRD2) small molecule antagonists, cell-based qHTS assay (AID 1963595; active = well fitted inhibition curve with a large enough effect in the signal ratio in the repeat runs, with a control signal flat; the % refers to the signal ratio); details: HEK293-DRD2 cAMP HTRF antagonist mode; series mostly up to 92.4 µM
# Procedure, shortened: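 HEK293 cells stably expressing DRD2, preincubated with 0.1 mM Ro20-1724 and compounds 10 min, were stimulated with 200 nM NKH477 plus 12 nM quinpirole for 30 min at room temperature; cAMP measured by HTRF (665/620 nm).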
# [14] = p53 small molecule agonists, cell-based qHTS assay with human liver microsomes (AID 1963577); details: HCT-116 p53RE-bla with human liver microsomes, ratio, 16 h; series mostly up to 66 µM;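 also: p53 response element beta-lactamase reporter cells with liver microsomes plus NADPH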
# Procedure, shortened: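 With metabolic activation: human liver microsomes (0.5 mg/mL final) plus NADPH (0.5 mg/mL final) added alongside compounds to p53RE-bla cells; 16 h 37 C exposure; beta-lactamase read by LiveBLAzer fluorescence.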
# [15] = p53 small molecule agonists, cell-based qHTS assay with rat liver microsomes (AID 1963578); details: HCT-116 p53RE-bla, beta-lactamase ratio, 16 h; series mostly up to 66 µM
# Procedure, shortened: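 Metabolic activation by rat liver microsomes and NADPH, each 0.5 mg/mL final, added right after compounds to p53RE-bla reporter cells (4,000/well, plated 5 h earlier). 16 h at 37 C, then LiveBLAzer substrate for 2 h at room temperature in the dark; fluorescence read-out.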
# [16] = p53 small molecule agonists, cell-based qHTS assay (AID 1963582; active = well fitted activation curve with a large enough effect in the signal ratio in the repeat runs, not every such curve was filed as active; the % refers to the signal ratio); details: HCT-116 p53RE-bla reporter, beta-lactamase FRET ratio, 16 h; series mostly up to 66 µM
# Procedure, shortened: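 In this cell-based concentration-response screen, a p53 response element drives beta-lactamase; cells received DMSO-borne compounds after 5 h culture and were incubated a further 16 h before FRET substrate development.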
# [17] = target: 5-hydroxytryptamine receptor 2A (Homo sapiens) (UniProt P28223); assay: 5-hydroxytryptamine receptor 2A (HTR2A) small molecule antagonists, cell-based qHTS assay (AID 1963586); details: HTR2A-CHO cells, DOI-induced calcium flux, fluorescence; series mostly up to 61.5 µM; also: nearly all actives have a fitted effect of over 45% in size
# Procedure, shortened: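 Antagonist-mode intracellular calcium assay: DOI (4 nM) added after 5 min compound pre-incubation at room temperature to dye-loaded HTR2A-CHO cells. Fluorescence followed for 3 min, sampled every second.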
# [18] = target: 5-hydroxytryptamine receptor 2A (Homo sapiens) (UniProt P28223); assay: 5-hydroxytryptamine receptor 2A (HTR2A) small molecule agonists, cell-based qHTS assay (AID 1963587); details: HTR2A-CHO cells, calcium flux fluorescence, agonist mode; series mostly up to 76.8 µM; also: nearly all actives have a fitted effect of over 30% in size
# Procedure, shortened: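 Kinetic calcium-flux fluorescence (2 min, 1 sec intervals) after compound addition in agonist mode. HTR2A-CHO cells were cultured 18 h, then dye-loaded 1 h at 37 C.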
# [19] = target: Muscarinic acetylcholine receptor M1 (Homo sapiens) (UniProt P11229); assay: Cholinergic receptor muscarinic 1 (CHRM1) small molecule antagonists, cell-based qHTS assay (AID 1963588); details: CHRM1-CHO antagonist mode, calcium flux fluorescence; series mostly up to 61.5 µM; also: nearly all actives have a fitted effect of over 40% in size
# Procedure, shortened: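 CHRM1-CHO calcium-flux assay, antagonist mode. Cells were seeded 18 h, dye-loaded 1 h at 37 C and given compound for 5 min at RT, then acetylcholine was added at 50nM. FDSS fluorescence was read 3 min; 15 concentrations, three runs.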
# [20] = target: Muscarinic acetylcholine receptor M1 (Homo sapiens) (UniProt P11229); assay: Cholinergic receptor muscarinic 1 (CHRM1) small molecule agonists, cell-based qHTS assay (AID 1963589); details: CHRM1-CHO cells, agonist mode, calcium flux fluorescence; series mostly up to 76.8 µM; also: nearly all actives have a fitted effect of over 35% in size
# Procedure, shortened: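 Measures agonist-induced intracellular calcium rise. Stable human CHRM1 CHO line, 1 h dye load at 37 C, compounds from DMSO, kinetic fluorescence read.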
# Gonadotropin-releasing hormone receptor (Homo sapiens), sequence (P30968 whole entry, looked up): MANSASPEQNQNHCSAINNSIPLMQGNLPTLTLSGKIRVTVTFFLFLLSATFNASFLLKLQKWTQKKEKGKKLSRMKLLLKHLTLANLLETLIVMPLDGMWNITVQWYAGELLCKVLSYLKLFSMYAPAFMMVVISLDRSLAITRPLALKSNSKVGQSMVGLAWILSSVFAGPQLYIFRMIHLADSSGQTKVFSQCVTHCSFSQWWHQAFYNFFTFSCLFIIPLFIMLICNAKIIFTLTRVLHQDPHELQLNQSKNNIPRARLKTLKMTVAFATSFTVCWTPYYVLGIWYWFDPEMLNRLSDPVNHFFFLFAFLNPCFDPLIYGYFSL
# Muscarinic acetylcholine receptor M1 (Homo sapiens), sequence (P11229 whole entry, looked up): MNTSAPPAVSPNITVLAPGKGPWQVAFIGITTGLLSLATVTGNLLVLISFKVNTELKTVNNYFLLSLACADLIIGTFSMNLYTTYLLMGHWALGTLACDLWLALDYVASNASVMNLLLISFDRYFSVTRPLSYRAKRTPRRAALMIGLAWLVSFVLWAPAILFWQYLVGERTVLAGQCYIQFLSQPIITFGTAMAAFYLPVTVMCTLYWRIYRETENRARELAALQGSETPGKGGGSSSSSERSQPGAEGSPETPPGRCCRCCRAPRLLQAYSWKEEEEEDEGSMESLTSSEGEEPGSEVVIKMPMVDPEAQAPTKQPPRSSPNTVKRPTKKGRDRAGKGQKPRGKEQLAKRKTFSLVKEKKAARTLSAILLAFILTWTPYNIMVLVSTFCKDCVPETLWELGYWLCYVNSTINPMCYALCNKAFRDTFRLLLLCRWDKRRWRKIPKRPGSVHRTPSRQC
# 5-hydroxytryptamine receptor 2A (Homo sapiens), sequence (P28223 whole entry, looked up): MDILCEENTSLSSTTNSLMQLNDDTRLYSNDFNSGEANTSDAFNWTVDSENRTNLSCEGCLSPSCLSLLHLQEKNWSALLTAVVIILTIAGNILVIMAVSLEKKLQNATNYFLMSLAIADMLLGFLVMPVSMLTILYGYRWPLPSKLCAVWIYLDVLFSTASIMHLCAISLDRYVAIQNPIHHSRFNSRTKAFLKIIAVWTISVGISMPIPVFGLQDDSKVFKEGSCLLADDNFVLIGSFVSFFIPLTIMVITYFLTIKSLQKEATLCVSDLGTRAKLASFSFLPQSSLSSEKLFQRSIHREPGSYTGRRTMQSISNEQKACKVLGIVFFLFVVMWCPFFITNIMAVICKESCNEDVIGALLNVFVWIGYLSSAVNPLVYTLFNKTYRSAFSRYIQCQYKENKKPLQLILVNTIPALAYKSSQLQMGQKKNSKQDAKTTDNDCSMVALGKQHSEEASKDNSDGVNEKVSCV
# KiSS-1 receptor (Homo sapiens), sequence (Q969F8 whole entry, looked up): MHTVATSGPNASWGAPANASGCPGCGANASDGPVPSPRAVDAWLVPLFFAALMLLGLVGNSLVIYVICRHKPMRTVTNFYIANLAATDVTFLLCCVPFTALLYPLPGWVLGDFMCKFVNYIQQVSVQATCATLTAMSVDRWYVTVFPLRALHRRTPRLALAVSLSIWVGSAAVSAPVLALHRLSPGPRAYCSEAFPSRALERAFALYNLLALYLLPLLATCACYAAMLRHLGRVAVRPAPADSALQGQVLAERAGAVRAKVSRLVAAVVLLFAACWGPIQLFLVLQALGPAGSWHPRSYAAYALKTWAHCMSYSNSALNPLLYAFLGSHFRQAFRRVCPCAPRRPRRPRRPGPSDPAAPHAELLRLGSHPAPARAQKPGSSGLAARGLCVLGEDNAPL
# D(2) dopamine receptor (Homo sapiens), sequence (P14416 whole entry, looked up): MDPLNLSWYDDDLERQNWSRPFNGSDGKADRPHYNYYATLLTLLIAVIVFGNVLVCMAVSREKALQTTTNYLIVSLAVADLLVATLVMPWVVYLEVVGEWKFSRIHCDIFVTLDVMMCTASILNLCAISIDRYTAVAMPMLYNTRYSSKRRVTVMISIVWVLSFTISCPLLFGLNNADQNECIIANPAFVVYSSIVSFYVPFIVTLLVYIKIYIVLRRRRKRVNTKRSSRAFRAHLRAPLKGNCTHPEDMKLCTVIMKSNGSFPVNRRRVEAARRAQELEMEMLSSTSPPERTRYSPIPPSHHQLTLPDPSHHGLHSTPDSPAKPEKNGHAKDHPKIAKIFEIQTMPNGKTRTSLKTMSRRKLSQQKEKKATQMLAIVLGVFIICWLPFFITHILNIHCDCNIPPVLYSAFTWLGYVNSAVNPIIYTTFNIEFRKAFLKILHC
# Beta-2 adrenergic receptor (Homo sapiens), sequence (P07550 whole entry, looked up): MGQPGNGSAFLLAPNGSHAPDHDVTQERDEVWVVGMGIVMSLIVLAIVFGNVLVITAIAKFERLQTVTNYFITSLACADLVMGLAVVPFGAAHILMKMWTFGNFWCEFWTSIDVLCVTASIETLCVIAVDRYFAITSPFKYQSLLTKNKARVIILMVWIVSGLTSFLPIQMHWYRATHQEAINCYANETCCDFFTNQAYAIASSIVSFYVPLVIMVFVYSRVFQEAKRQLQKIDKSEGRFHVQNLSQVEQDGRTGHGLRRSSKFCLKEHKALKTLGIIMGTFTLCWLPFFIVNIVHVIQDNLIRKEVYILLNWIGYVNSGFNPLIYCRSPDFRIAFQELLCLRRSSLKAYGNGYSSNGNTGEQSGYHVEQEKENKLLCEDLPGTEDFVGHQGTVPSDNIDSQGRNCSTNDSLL
Structure (SMILES),Potency [1],Potency [2],Potency [3],Potency [4],Potency [5],Potency [6],Potency [7],Potency [8],Potency [9],Potency [10],Potency [11],Potency [12],Potency [13],Potency [14],Potency [15],Potency [16],Potency [17],Potency [18],Potency [19],Potency [20]
COc1ccc(CN(CCN(C)C)c2ccccn2)cc1,inactive,inactive,inactive,inactive,inactive,inactive,inactive,inactive,inactive,inactive,inactive,inactive,inactive,,,,,,,
CCOC(=O)NNc1nncc2ccccc12,inactive,inactive,inactive,inactive,,inactive,inactive,inactive,inactive,inactive,inactive,,inactive,inactive,inactive,inactive,inactive,inactive,inactive,inactive
C=CN1CCCC1=O,,inactive,inactive,inactive,,inactive,inactive,inactive,inactive,inactive,,inactive,inactive,inactive,inactive,inactive,inactive,inactive,inactive,inactive
C=CC(=O)OCCOCCOCCOCCOC(=O)C=C,24.5 µM (active) and 27.1 µM (active),,inactive,inactive,inactive,inactive,,,,inactive,,inactive,inactive,inactive,inactive,inactive,inactive,inactive,inactive,inactive
O=C(O)c1ccc2c(c1)C(=O)OC2=O,inactive,inactive,inactive,inactive,inactive,inactive,inactive,inactive,inactive,inactive,inactive,inactive,inactive,inactive,,inactive,inactive,inactive,inactive,inactive
CC(=O)O[C@]1(C(C)=O)CC[C@H]2[C@@H]3C=C(Cl)C4=CC(=O)[C@@H]5C[C@@H]5[C@]4(C)[C@H]3CC[C@@]21C,inactive,inactive,inactive,inactive,inactive,inactive,,,,inactive,inactive,inactive,inactive,,,,,,,
Nc1cccc(C(F)(F)F)c1,inactive,,,inactive,inactive,,,inactive,inactive,inactive and 54.5 µM (active),,inactive,inactive,inactive,inactive,,inactive,inactive,inactive,inactive
COCCOC(=O)c1ccccc1C(=O)OCCOC,inactive,inactive,inactive,inactive,inactive,inactive,,inactive,inactive,inactive,,inactive,inactive,inactive,inactive,,inactive,inactive,inactive,inactive

# — PubChem BioAssay (Tox21)
